From PubChem BioAssay (Tox21)
Values joined by “and” are separate entries in the source; they are usually repeats but may differ in a detail not shown here. Equal values may be shown once. Some structures have more than one record in an assay (separate samples or runs), and their calls can disagree. Active and inactive are the calls of the source. Entries that show only a call come without a potency. The call rests on the fitted dose curve.

target: Estrogen receptor (Homo sapiens) (UniProt P03372); assay: qHTS assay to identify small molecule agonists of the estrogen receptor alpha (ER-alpha) signaling pathway (AID 743075); conditions: HEK293 ER-alpha-UAS-bla, beta-lactamase FRET ratio, 18 h; series mostly up to 70.1 µM;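 further: HEK293 GripTite cells with ER-alpha and UAS-driven beta-lactamase reporter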
Potency means the concentration at half of the fitted maximal effect.

Estrogen receptor (Homo sapiens), sequence (P03372 whole entry, looked up): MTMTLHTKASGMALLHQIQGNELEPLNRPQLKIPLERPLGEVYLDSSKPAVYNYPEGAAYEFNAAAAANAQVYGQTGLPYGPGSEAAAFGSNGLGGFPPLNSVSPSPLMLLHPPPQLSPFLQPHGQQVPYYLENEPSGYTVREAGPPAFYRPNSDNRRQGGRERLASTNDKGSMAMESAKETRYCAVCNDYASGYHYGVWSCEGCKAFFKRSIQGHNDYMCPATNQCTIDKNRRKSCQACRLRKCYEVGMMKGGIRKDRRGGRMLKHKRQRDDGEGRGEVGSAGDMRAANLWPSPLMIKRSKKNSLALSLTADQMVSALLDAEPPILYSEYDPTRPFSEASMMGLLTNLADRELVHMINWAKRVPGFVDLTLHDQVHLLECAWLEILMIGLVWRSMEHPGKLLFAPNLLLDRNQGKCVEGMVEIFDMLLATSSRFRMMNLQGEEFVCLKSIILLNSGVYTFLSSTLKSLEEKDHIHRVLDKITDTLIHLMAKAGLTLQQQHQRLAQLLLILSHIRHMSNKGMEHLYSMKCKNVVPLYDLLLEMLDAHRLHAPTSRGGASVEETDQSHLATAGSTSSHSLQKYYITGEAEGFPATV

Q: With `O=[N+]([O-])c1cc(Cl)c(Cl)cc1Cl` as the compound, how does the Potency read?
A: Its Potency is “inactive”.

Q: With `CC(C)(C)NCC(O)c1ccccc1Cl` (configuration not stated) as the compound, how does the Potency read?
A: The Potency was “inactive”.

Q: `O=C([O-])c1ccccn1.O=C([O-])c1ccccn1.O=C([O-])c1ccccn1.[Cr+3]` was tested. Which Potency did it give?
A: Its Potency is “inactive”.

Q: How did the Potency turn out when `CCSCc1ccccc1OC(=O)NC` was run?
A: The Potency was “inactive”.

Q: How did the Potency turn out when `C=CCOC(=O)C(C)(C)OC(=O)c1cc(-n2c(=O)cc(C(F)(F)F)n(C)c2=O)ccc1Cl` was run?
A: The Potency was “inactive”.

Q: `CC(O)CN1CCN(CC(=O)[O-])CCN(CC(=O)[O-])CCN(CC(=O)[O-])CC1.[Gd+3]` (configuration not stated) was tested. Which Potency did it give?
A: The Potency was “inactive and 23.9 µM [inconclusive] (active)”.

Q: With `CCCN(CCC)c1c([N+](=O)[O-])cc(C(C)C)cc1[N+](=O)[O-]` as the compound, how does the Potency read?
A: The Potency was “inactive”.

Q: How did the Potency turn out when `Nc1c(Br)cc(Br)c2c1C(=O)c1ccccc1C2=O` was run?
A: Its Potency is “inactive”.

Q: `O=P(OCC(Br)CBr)(OCC(Br)CBr)OCC(Br)CBr` (configuration not stated) was tested. Which Potency did it give?
A: Its Potency is “inactive”.

Q: For `C=C(Cl)Cl`, which Potency is on record?
A: Its Potency is “inactive”.

Q: How did the Potency turn out when `SCc1ccccc1` was run?
A: Its Potency is “inactive”.

Q: `CCCC[N+]1(C)[C@@H]2CC(OC(=O)[C@H](CO)c3ccccc3)C[C@H]1[C@@H]1O[C@@H]12` (some centres not stated) was tested. Which Potency did it give?
A: The Potency was “inactive”.

Q: For `CN1CC[C@]23c4c5ccc(O)c4O[C@H]2[C@@H](O)CC[C@H]3[C@H]1C5`, which Potency is on record?
A: Its Potency is “inactive”.

Q: With `N#CC(C#N)=C(C#N)C#N` as the compound, how does the Potency read?
A: The Potency was “inactive”.

Q: Which Potency does the source give for `CCCC(C)(COC(N)=O)COC(=O)NC(C)C` (configuration not stated) here?
A: Its Potency is “inactive”.

Q: Which Potency does the source give for `C=CCOCC1CO1` (configuration not stated) here?
A: The Potency was “inactive”.

Q: `COCc1cnc(C2=NC(C)(C(C)C)C(=O)N2)c(C(=O)O)c1` (configuration not stated) was tested. Which Potency did it give?
A: The Potency was “inactive”.

Q: How did the Potency turn out when `CN[C@@H](C)[C@H](O)c1ccccc1` was run?
A: Its Potency is “inactive”.

Q: Which Potency does the source give for `COc1cc(CC(C)N)c(OC)cc1Br` (configuration not stated) here?
A: The Potency was “inactive”.

Q: For `OCCSSCCO`, which Potency is on record?
A: The Potency was “inactive”.

Q: For `CCCCCBr`, which Potency is on record?
A: The Potency was “inactive”.

Q: For `Cc1ccc2c(C)cccc2c1`, which Potency is on record?
A: The Potency was “inactive”.

Q: For `CCCCC(CC)CO[N+](=O)[O-]` (configuration not stated), which Potency is on record?
A: The Potency was “inactive”.

Q: For `COC(=O)C1(O)c2ccccc2-c2ccccc21`, which Potency is on record?
A: Its Potency is “inactive”.

Q: How did the Potency turn out when `CCC[N+](CCC)(CCC)CCC` was run?
A: The Potency was “inactive”.

Q: How did the Potency turn out when `CN(C1CCCCC1)C1CCCCC1` was run?
A: The Potency was “inactive”.

Q: With `CCNC(=O)NC(=O)/C(C#N)=N/OC` as the compound, how does the Potency read?
A: The Potency was “inactive”.

Q: `C=C(C)C(=O)OCCCCOC(=O)C(=C)C` was tested. Which Potency did it give?
A: The Potency was “inactive”.

Q: How did the Potency turn out when `CCCSP(=S)(OCC)Oc1ccc(SC)cc1` (configuration not stated) was run?
A: The Potency was “inactive”.

Q: `CCCBr` was tested. Which Potency did it give?
A: Its Potency is “inactive”.

Q: How did the Potency turn out when `CC(C)c1ccc(OP(=O)(Oc2ccc(C(C)C)cc2)Oc2ccc(C(C)C)cc2)cc1` was run?
A: Its Potency is “inactive”.

Q: Which Potency does the source give for `CCCC1CCCCN1` (configuration not stated) here?
A: Its Potency is “inactive”.

Q: `Clc1ccccc1` was tested. Which Potency did it give?
A: Its Potency is “inactive”.

Q: Which Potency does the source give for `C[N+](C)(C)CC1CO1` (configuration not stated) here?
A: Its Potency is “inactive”.

Q: Which Potency does the source give for `CCCC[N+](CCCC)(CCCC)CCCC` here?
A: Its Potency is “inactive”.

Q: How did the Potency turn out when `CCC1(CC)C(=O)NC(=O)NC1=O` was run?
A: Its Potency is “inactive”.

Q: `CCOP(=S)(S)OCC` was tested. Which Potency did it give?
A: Its Potency is “inactive”.
